From PubChem BioAssay AID623959 (National Center for Advancing Translational Sciences (NCATS), 2012)
The whole screen tested about 1,400 compounds, of which fewer than 10 were called active. Roughly 8% stayed inconclusive and do not appear here. Not all results are given here. Unmarked numbers belong to inactive results. Calls come from the whole dose curve; as a rule, active = well fitted curve in the direction sought with a large enough effect; inconclusive = small, poorly fitted or top-dose-only effect, or another doubt; inactive = no such curve, though single readings can be large or run the other way.

Target: Transient receptor potential cation channel subfamily V member 1 (Homo sapiens) (UniProt Q8NER1)
Sequence (Q8NER1 whole entry, looked up): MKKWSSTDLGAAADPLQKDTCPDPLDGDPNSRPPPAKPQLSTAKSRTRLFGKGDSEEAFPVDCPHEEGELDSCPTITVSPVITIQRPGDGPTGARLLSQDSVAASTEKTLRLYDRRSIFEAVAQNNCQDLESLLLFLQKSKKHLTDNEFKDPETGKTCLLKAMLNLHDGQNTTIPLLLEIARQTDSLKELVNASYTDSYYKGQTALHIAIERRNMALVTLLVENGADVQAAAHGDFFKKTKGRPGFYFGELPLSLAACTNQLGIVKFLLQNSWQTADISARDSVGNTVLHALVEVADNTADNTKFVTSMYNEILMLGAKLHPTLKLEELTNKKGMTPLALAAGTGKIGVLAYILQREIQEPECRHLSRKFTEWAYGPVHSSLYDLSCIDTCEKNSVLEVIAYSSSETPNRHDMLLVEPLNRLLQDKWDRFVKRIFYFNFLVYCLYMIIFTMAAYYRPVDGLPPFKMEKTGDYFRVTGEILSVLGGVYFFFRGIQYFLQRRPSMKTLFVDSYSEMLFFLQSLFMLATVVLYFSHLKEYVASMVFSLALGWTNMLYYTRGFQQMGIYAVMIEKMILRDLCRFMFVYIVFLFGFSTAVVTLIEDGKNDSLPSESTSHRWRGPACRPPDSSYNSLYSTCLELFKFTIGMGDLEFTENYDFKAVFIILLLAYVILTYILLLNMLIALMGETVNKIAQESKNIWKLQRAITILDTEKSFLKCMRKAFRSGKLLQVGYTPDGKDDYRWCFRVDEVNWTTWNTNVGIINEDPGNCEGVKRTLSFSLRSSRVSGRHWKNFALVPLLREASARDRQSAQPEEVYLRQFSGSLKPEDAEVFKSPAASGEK
Assay: qHTS Assay for Compounds that Act as Potentiators of the Vanilloid Receptor 1: Hit Validation; for activity change, positive = potentiation: % of control where 0% means no effect
Details: TRPV1-expressing cells, Fluo-8 calcium influx, capsaicin EC20; series mostly up to 42.1 µM; activity change, positive = potentiation: at the top concentration
Source text: The transient receptor potential ion channel, family V, number 1, (TRPV1) is one of the most important molecular transducers of painful stimuli and a potential target for analgesic drug development. Although recent clinical trials with orthosteric antagonists have not produced a successful drug because of a hyperthermia side effect and their tendency to block thermal noxious pain, this ion channel is undeniably well placed in the pain pathway, and the idea of blocking pain signals before they enter the CNS is an excellent concept and of proven efficacy when TRPV1 agonists are used. We propose a new approach involving allosteric modulation to impose an activity-dependent constraint within the context of inflammation and tissue damage that would alter the responsiveness of the channel in a way that an orthosteric vanilloid antagonist cannot achieve. We believe that the allosteric modulator approach has not been explored for this target. The main goal of this proposal is to identify additional, new, potent allosteric modulators of TRPV1 that can be used to investigate TRPV1 function. Our recent report provides evidence of proof of concept, but the compounds are just at the edge of utility in terms of potency. […] The question of whether they can be used as analgesic agents is complex, but if suitable compounds are identified then testing for analgesic properties will be conducted. Compounds identified as agonists were re-tested in the primary screen for hit validation. NIH Chemical Genomics Center [NCGC] NIH Molecular Libraries Probe Centers Network [MLPCN] MLPCN Grant: MH089480 Assay Submitter (PI): Michael Iadarola, National Institute of Dental and Cranofacial Research
Upon TRPV1 activation in TRPV1 cells, the channel opens and extracellular cations flow through the channel into the cytosol. A calcium binding dye (Fluo-8) becomes fluorescent when bound to calcium. This dye is pre-loaded into cells and is used as a marker for calcium influx. The amount of accumulated calcium is precisely quantified using the FDSS kinetic reader and the calcium dye. For the HTS assay, freshly prepared cells are plated at a density of 2000/well in 3 ul medium in 1536-well plates and cultured overnight at 35.5C. Cells will be loaded with 1 ul of the homogeneous calcium dye (ABD Bioquest) at room temperature for 40 to 90 minutes. Plates will be loaded into the FDSS kinetic reader and a 1 sec / cycle for 10 second baseline signal will be measured. Compound library will then be added with a pintool at 23 nl and measured kinetically for 3 minutes. This portion of the read is considered the agonist portion of the screen. Following the 3 minutes of incubation, an on board pipettor will deliver 1 ul of capsaicin for a final concentration equal to the EC20. Signal will be measured kinetically for an additional 2 minutes. This portion of the read is considered the allosteric enhancer portion of the screen. The FDSS reader has a standard filter set capable of measuring calcium bound Fluo-8 (ex=480 and em=520 nm).
Potency is the fitted concentration of half-maximal effect.

Structure (SMILES) | activity change, positive = potentiation [%] | Potency
COc1ccc(CNC(=O)CCSc2ccc(F)cc2)cc1OC | -34.4 | –
CC(=O)c1cccc(NC(=O)N2C3CCC2CC(NC(=O)Nc2ccccc2)C3)c1 (stereo unspecified) | 4.86 | –
COc1ccc(N=Nc2c(C)[nH][nH]c2=O)cc1 | 0.545 | –
Cc1cc(C)c(NS(=O)(=O)c2ccc(NC(=O)CCC(=O)O)cc2)c(C)c1 | -6.46 | –
CCN(CC(=O)Nc1ccccc1OC)CC(=O)Nc1sccc1C#N | 5.9 | –
COC(=O)CCC(=O)OC1(C)C(=O)C=C2C=C(C3CC3)N(c3ccccc3)C=C2C1=O (stereo unspecified) | -6.19 | –
CCN1C(=O)[C@@H]2[C@@H](c3ccc(-c4ccc(F)cc4)cc3)N3CCCC[C@@]3(C(=O)OC)[C@@H]2C1=O | -8.18 | –
O=C(O)c1coc2ccccc12 | -8.38 | –
N=C1/C(=C\c2ccc(-c3ccc(C(=O)O)cc3)o2)C(=O)N=C2SC=C(c3ccccc3)N12 | 24.5 | –
COc1ccc(NC(=O)CCCSc2nc(-c3ccco3)cc(C(F)(F)F)n2)cc1OC | -38.7 | –
CCOc1ccc(NS(=O)(=O)c2ccc(OCC(=O)NCCCOC)cc2)cc1 | 2.17 | –
CN1CCN(S(=O)(=O)c2ccc(NC(=O)c3ccc(F)cc3)cc2)CC1 | -2.3 | –
COc1ccc(C(=O)NC(CC(C)C)C(=O)O)cc1OC (stereo unspecified) | 3.51 | –
CC(C)c1ccc(OCC(=O)Nc2ccncc2)cc1 | -38.4 | –
Cc1sc2ncn(CC(=O)Nc3cccc(S(N)(=O)=O)c3)c(=O)c2c1-c1ccccc1 | -4.7 | –
COc1ccccc1Nc1ncnc2c1cnn2-c1cccc(C)c1 | -37.7 | –
COc1ccc([C@@H]2CC=C(C(=O)O)[C@H](c3cccc(Cl)c3)N2S(=O)(=O)c2ccc(Cl)cc2)cc1 | -6.72 | –
NNC(=O)C1COc2cc3ccccc3cc2O1 (stereo unspecified) | -31.3 | –
CCOC(=O)/C=C1\CN(CCC(C)C)S(=O)(=O)c2ccccc21 | -8.51 | –
CC(C)NC(=O)COC(=O)c1ccc(O)cc1 | -9.92 | –
CC(=O)N1CCN(c2ccc(NC(=O)C(c3ccccc3)c3ccccc3)cc2)CC1 | -5.18 | –
CCC(=O)N(CCc1ccccc1)Cc1cc2cccc(C)c2[nH]c1=O | -38.2 | –

Structure (SMILES) | activity change, positive = potentiation [%] | Potency
Cc1c(N=c2scc(-c3ccccc3)n2C)c(=O)n(-c2ccccc2)n1C | 4.71 | –
Cc1cc(C)cc(Oc2nc3ccccn3c(=O)c2/C=C(\C#N)C(=O)NC2CCS(=O)(=O)C2)c1 (stereo unspecified) | -10.1 | –
CCOC(=O)c1c(C)c(C(=O)NCC2CCCO2)c(C)n1C (stereo unspecified) | -7.81 | –
COc1ccccc1-c1cc2ccccc2[nH]1 | -5.83 | –
Cc1ccc(NC(=O)c2cc(S(=O)(=O)N3CCOCC3)ccc2F)c(C)c1 | -31.2 | –
CCCCn1c(=O)[nH]c(=O)c2c1nc(-c1ccc(OC)c(Br)c1)n2CC(C)C | -3.67 | –
Cc1ccc(S(=O)(=O)NCC(c2cccnc2)N2CCOCC2)cc1 (stereo unspecified) | -3.52 | –
CC(=O)c1cccc(Nc2nc(-c3ccccc3)nc3ccccc23)c1 | -6.61 | –
Cc1cccc(C)c1OCC(=O)Nc1cccc(S(=O)(=O)N2CCCC2)c1 | -3.66 | –
O=C(O/N=C1\CCS(=O)(=O)c2sccc21)c1c(F)cccc1F | 6.48 | –
CCN1C(=O)[C@@H]2[C@H](C1=O)[C@@H]1C(=O)Nc3ccccc3C(=O)N1[C@@H]2c1ccc(Br)cc1 | 2.73 | –
CCc1ccc(OCCCC(=O)NCc2ccccc2)cc1 | -4.09 | –
CCOC(=O)C1=C(O)C(=O)N(CCCn2ccnc2)C1c1ccc(C)cc1 (stereo unspecified) | 6.89 | –
COc1ccc(-[n+]2c(C)cc(/C=C3\Sc4ccccc4N3C)cc2C)cc1 | – | 5.7 µM (active)
Cc1cccc(-n2c(=O)[nH]c3c(C(N)=O)nc(CC(C)C)nc32)c1 | 0.951 | –
Cn1nc(CC(=O)Nc2ccc3c(c2)OCCO3)c2ccccc2c1=O | 4.52 | –
Cc1ccc2c(c1)[C@H]1[C@H](CO2)[C@H](c2ccccc2)[C@]2(C)C(=O)Nc3cc(Cl)ccc3C(=O)N12 | 3 | –
COc1ccc(OC)c(NC(=O)CCN2C(=O)c3ccccc3C2=O)c1 | 4.29 | –
Cc1ncsc1CCC(=O)N1CCCC(Nc2ccc(C(C)C)cc2)C1 (stereo unspecified) | -39.8 | –
CCCCCC(=O)NC(NC(=S)N1CCOCC1)C(Cl)(Cl)Cl (stereo unspecified) | -38.2 | –
COc1ccc(S(=O)(=O)N2CCCC2)cc1C(=O)O | -4.69 | –
CCO[C@H]1OC(C(=O)NC2CC2)=C[C@@H](c2c[nH]c3ccccc23)[C@@H]1CCCO | -2.5 | –

Structure (SMILES) | activity change, positive = potentiation [%] | Potency
CC(=O)NS(=O)(=O)c1ccc(NC(=O)CC(C)c2ccccc2)cc1 (stereo unspecified) | -3.07 | –
Cc1oc(-c2cccs2)nc1CS(=O)CC(=O)NCCc1ccccc1 (stereo unspecified) | -3.43 | –
CCc1ccc(/C=C2/SC(N3CCOCC3)=NC2=O)cc1 | -37.3 | –
CCc1cccc(C)c1NC(=S)N(CCCN1CCN(C)CC1)Cc1cccs1 | -8.28 | –
Cc1cc(NS(=O)(=O)c2ccc(NC(=O)COc3ccc(Cl)cc3)cc2)no1 | -10.6 | –
C(=N\Nc1nn2cnnc2c2ccccc12)/c1ccco1 | -9.75 | –
O=C(Cc1cccs1)Nc1cccc(-c2ccc3nncn3n2)c1 | 6.87 | –
CC(C)(C)c1ccc(C(=O)NNC(=O)C2CCCCC2)cc1 | -33.1 | –
O=C(Nc1ccccc1)Nc1nnc(SCc2ccc(Cl)cc2)s1 | 13.8 | –
O=C(N/N=C/c1cccnc1)c1ccc2c(c1)OCO2 | -7.94 | –
CCNC(=O)NC(=O)C(C)OC(=O)c1cccn1C (stereo unspecified) | -7.78 | –
Nn1c(Cc2ccccc2)nc2cc(Cl)ccc2c1=O | -8.59 | –
O=C(CSc1nnc(Cc2ccccc2)o1)NC1CC2CCC1C2 (stereo unspecified) | 6.43 | –
COc1ccc(C(=O)Nc2ccc3ncccc3c2)cc1 | -33.5 | –
COc1cccc(/C=C/C(=O)Nc2cccc(C(C)=O)c2)c1OC | -16.5 | –
CCn1c(Cc2c(C)[nH]c3ccccc23)nnc1SCC(=O)NCc1ccccc1 | 12.1 | –
CCN(CC)S(=O)(=O)c1ccc(/C=C/C(=O)Nc2cccc(F)c2)cc1 | -36.7 | –
C=CCOc1c(Br)cc(CNc2ccc3[nH]c(=O)[nH]c3c2)cc1OCC | -25.8 | –
COc1ccc(C(C#N)c2cnccn2)cc1OC (stereo unspecified) | 4.57 | –
COc1ccc(C(=O)Nc2ccc3ccccc3c2)cc1 | -32.9 | –
Cc1ccc(/C=C2\CCC3=C2OC(N)=C(C#N)C3c2ccc(C)cc2)cc1 (stereo unspecified) | – | 8.05 µM (active)
Cc1ccc(NC(=O)CCS(=O)(=O)c2ccc3c(c2)NC(=O)C(C)S3)cc1Cl (stereo unspecified) | 1.02 | –

Structure (SMILES) | activity change, positive = potentiation [%] | Potency
CCc1ccccc1NC(=O)CCC(=O)c1cccs1 | 0.167 | –
Cc1ccc(NCc2n[nH]c(=S)n2-c2ccccc2)c(C)c1 | 9.07 | –
CC(C)(C)C(=O)NNC(=O)c1ccc(Oc2cc(Cl)cc(Cl)c2)o1 | 0.968 | –
Cc1cnc(NC(=O)c2cc3c(s2)CCCC3)s1 | -38.8 | –
Cn1cccc1C(=O)NC(=O)COC(=O)c1cc([N+](=O)[O-])ccc1Cl | 8.04 | –
CC(=O)c1ccc(Nc2ncnc3c2oc2ccccc23)cc1 | -38.7 | –
Cc1c(=O)n(OCc2ccccc2F)c2ccccc2[n+]1[O-] | 0.445 | –
Cc1c(Cl)ccc2sc(NC(=O)c3ccco3)nc12 | -36 | –
CC(=O)c1cc(-c2ccc(F)cc2)n(CCC(=O)Nc2cccnc2)c1C | -38.3 | –
O=C1c2ccc(Oc3ccc([N+](=O)[O-])cc3)cc2C(=O)N1CCCO | -2.6 | –
COc1ccc(Cc2c(N)nc(C)nc2N)cc1 | -6.3 | –
Cc1nnc(SCC(=O)N(C)CC(=O)Nc2ccc(F)cc2)n1Cc1ccccc1 | -5.01 | –
COCCNC(=O)CSc1nc2ccccc2c(=O)n1CC1CCCO1 (stereo unspecified) | 0.611 | –
CCOc1ccc(-c2cccc(NS(=O)(=O)c3cc([N+](=O)[O-])ccc3Cl)c2)nn1 | 2.27 | –
O=C(O)c1ccc(Br)cn1 | -5.55 | –
CN(c1ccccc1)S(=O)(=O)c1ccc(Cl)c(C(=O)NCCc2c[nH]c3ccccc23)c1 | -6.03 | –
O=S(=O)(c1ccc2c(c1)OCCO2)N1CCN(c2cccc(Cl)c2)CC1 | 4.01 | –
Cc1ccc(OCC(=O)c2c[nH]c3ccccc23)c([N+](=O)[O-])n1 | -9.4 | –
COc1cc(OC)c(NC(=O)CCc2nc(-c3ccc(C)cc3)no2)cc1Cl | -4.21 | –
O=[N+]([O-])C1C(c2ccccc2)=NOC1c1ccccc1O (stereo unspecified) | -9.52 | –
CCC(=O)Nc1cccc(NC(=O)c2ccc3c(c2)OCCO3)c1 | -9.67 | –
CC(C)(C)c1ccc(/C=C/C(=O)Nc2ccncc2)cc1 | -38.6 | –

Structure (SMILES) | activity change, positive = potentiation [%] | Potency
CC(=O)NCC(=O)N(Cc1ccco1)C1(C(=O)NC2CCCC2)CCCCC1 | 2.18 | –
CC(=O)c1cccc(NC(=S)NCCc2ccc(Cl)cc2)c1 | -37.8 | –
O=C(/C=C/c1cccc2ccccc12)N1CCOCC1 | -31.4 | –
CCOC(=O)N/N=C1\CCS(=O)(=O)c2ccc(Cl)cc21 | 4.78 | –
N#Cc1ccccc1N1CCN(C(=O)c2ccc(NC(=O)c3ccc(Br)o3)cc2)CC1 | -2.51 | –
Cc1ccc(NC(=O)CCn2nc(C)cc2C)cc1 | -6.67 | –
CC(C)(C)OC(=O)NCCCC[C@H](NC(=O)c1nc[nH]c1C(=O)NCc1ccc(CNC(=O)OC(C)(C)C)cc1)C(=O)OC(C)(C)C | 0.195 | –
CCC(C)Sc1cccc(-c2nc3ccc(Cl)cn3c2NCc2ccccc2)c1 (stereo unspecified) | -38.7 | –
COc1cc(C)nc(-c2csc(C)n2)n1 | 7.2 | –
COC(=O)C(C(=O)Nc1nc2ccccc2s1)C1CCCC1 (stereo unspecified) | -7.89 | –
CCc1ccc(/C=N/NC(=O)c2c[nH]c3ccccc23)s1 | -39 | –
CCCCC(=O)Nc1ccc(C(=O)Nc2ccc(S(=O)(=O)N3CCCC3)cc2)cc1 | -8.84 | –
COc1ccc(NC(=O)c2ccc(Br)c(S(=O)(=O)N3CCOCC3)c2)cc1 | -24.8 | –
Cn1c(=O)c2c(-c3ccccc3F)c3c(nc2n(C)c1=O)-c1ccccc1C3O (stereo unspecified) | -24.5 | –
COc1ccc(CNC(=O)C2(CC3CC(c4ccccc4)=NO3)CCN(C(=O)C3CCCC3)CC2)cc1 (stereo unspecified) | -5.73 | –
CC(C)C[C@H](NC(=O)c1nc[nH]c1C(=O)N1CCC(C)CC1)C(=O)OCc1ccccc1 | -10.6 | –
O=C(NNC(=O)c1cccc(O)c1)Nc1ccc([N+](=O)[O-])cc1 | 3.43 | –
Cc1cccc(NC(=S)NCC(c2cccnc2)N(C)C)c1C (stereo unspecified) | 5.7 | –
